Common to all, as to experiment: PBM binding z-score (relative to random genomic background probes); higher = stronger binding; sequences stand for … in GC…GCGATTGACAGCGTAGAATGAAGG
Experiment [1] concerns FXR:RXRa (NR concentration 270 nM, RXRa partner concentration 90 nM). The essentials: (§1)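 Binding z-scores were set against random background probes. The data came from custom Agilent 4×180K protein-binding microarrays carrying double-stranded probes with 34-nt variable regions, incubated 1 h with ligand-free nuclear receptor dimers. Partner-specific antibodies detected binding, and scanned fluorescence was regression-normalized.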

Experiment [2] deals with LXRa:RXRa (NR concentration 270 nM, RXRa partner concentration 90 nM). The essentials: as §1
Experiment [3] relates to LXRa homodimer (NR concentration 270 nM). An outline of the steps: as §1
For experiment [4], the system named is LXRb:RXRa (NR concentration 270 nM, RXRa partner concentration 90 nM). The essentials:
as §1

The subject of experiment [5] is LXRb homodimer (NR concentration 270 nM). The essentials: as §1
Experiment [6] relates to PPARa:RXRa (NR concentration 270 nM, RXRa partner concentration 90 nM). An outline of the steps:
as §1

In experiment [7] the test system is PPARg:RXRa (NR concentration 180 nM, RXRa partner concentration 90 nM). The essentials:
as §1

Experiment [8] concerns PPARg:RXRa 270nM:90nM, anti-RXR (NR concentration 270 nM, RXRa partner concentration 90 nM). An outline of the steps: as §1
Experiment [9] concerns PPARg:RXRa 30nM:10nM, anti-RXR (NR concentration 30 nM, RXRa partner concentration 10 nM). An outline of the steps: as §1
Experiment [10] deals with PPARg:RXRa 90nM:30nM, anti-RXR (NR concentration 90 nM, RXRa partner concentration 30 nM). An outline of the steps:
as §1

Experiment [11] deals with PPARg:RXRa DBDmut IVT, anti-RXR (DBD mutation: RXRa K156A/R161A, NR concentration 270 nM, RXRa partner concentration 90 nM). The essentials:
as §1

Experiment [12] concerns PPARg:RXRa IVT, anti-PPARg (NR concentration 270 nM, RXRa partner concentration 90 nM). An outline of the steps:
as §1

The subject of experiment [13] is PPARg DBDmut:RXRa IVT, anti-PPARg (DBD mutation: PPARg1 K132A/R137A, NR concentration 270 nM, RXRa partner concentration 90 nM). The essentials:
as §1

Experiment [14] relates to PPARg DBDmut IVT, anti-PPARg (DBD mutation: PPARg1 K132A/R137A, NR concentration 270 nM). The essentials: as §1
The test system of experiment [15] is PPARg homodimer (NR concentration 180 nM). The essentials:
as §1

The test system of experiment [16] is PXR:RXRa (NR concentration 270 nM, RXRa partner concentration 90 nM). The essentials:
as §1

The subject of experiment [17] is PXR homodimer (NR concentration 270 nM). The essentials:
as §1

Experiment [18] has as its system RARa:RXR (NR concentration 270 nM, RXRa partner concentration 90 nM). An outline of the steps:
as §1

Experiment [19] concerns RARa homodimer (NR concentration 270 nM). The essentials:
as §1

In experiment [20] the test system is RARb:RXRa (NR concentration 270 nM, RXRa partner concentration 90 nM). The essentials:
as §1

The values that follow come from the supplement of paper PMC6555819.

Regarding GCATATAGGTAATACAAGGTGAAAGCCCGATTGT, the PBM binding z-score was 1.68 in experiment [1]; 1.95 in experiment [2]; 0.224 in experiment [3]; 0.494 in experiment [4]; -0.242 in experiment [5]; 1.56 in [6]. Further, the PBM binding z-score in experiment [7] came to 1.34; in experiment [8], 1.08; in [9], 0.375; in experiment [10], 0.952; in experiment [11] it was 4.04; in experiment [12], 3.27. Further, the PBM binding z-score in experiment [13] is 1.21; in experiment [14], 0.358; in [15] it was 0.757; in [16] it was 0.437; in experiment [17] it was -0.12; in experiment [18], 0.973. Besides, the PBM binding z-score in experiment [19] is 0.0827; in experiment [20] it was 0.234.
ACAGACAGGCGATGAAGGTAACTCAGGCTATCAT: the PBM binding z-score is -0.05 in experiment [1]; -0.309 in [2]; -0.155 in [3]; -0.384 in experiment [4]; -0.145 in experiment [5]; -0.503 in experiment [6]. Also, the PBM binding z-score in [7] is 0.721; in experiment [8] it was -0.326; in [9] it was 0.0512; in experiment [10], -0.438; in experiment [11], -0.645; in experiment [12], -0.444. For the same sequence, the PBM binding z-score is -0.214 in [13]; 0.247 in experiment [14]; 0.743 in experiment [15]; -0.467 in experiment [16]; 0.0486 in experiment [17]; -0.431 in experiment [18]. In addition, the PBM binding z-score is -0.0743 in experiment [19] and -0.249 in experiment [20].
Consider CCTAGGAGGCCAGGGTCACTCAAGCATTTCGCTT, for which the PBM binding z-score in [1] is 1.76; in [2], 1.21; in experiment [3] it was -0.383; in experiment [4], 1.7; in experiment [5], -1.15; in [6], 3. The PBM binding z-score in experiment [7] was 0.95; in experiment [8], 1.71; in [9], -0.259; in [10], 0.653; in experiment [11], 0.19; in experiment [12], 1.11. The PBM binding z-score in [13] is -0.773; in experiment [14], -1.85; in [15] it was 1.09; in experiment [16], 2.28; in [17] it was -0.346; in experiment [18], 2.55. Further, the PBM binding z-score in experiment [19] is -0.732; in experiment [20], 2.67.
Turning to GCTGCTAAGTCAGGTTGGTCAGCTAACGGGTACG, the PBM binding z-score in [1] was -0.434; in [2], -0.657; in experiment [3], -0.43; in experiment [4], -0.836; in experiment [5], -0.829; in experiment [6], -0.794. For the same sequence, the PBM binding z-score was -0.46 in [7]; -0.678 in experiment [8]; -0.924 in [9]; -0.942 in experiment [10]; -0.0465 in [11]; -0.681 in experiment [12]. Also, the PBM binding z-score was -1.49 in experiment [13]; -1.03 in experiment [14]; -0.201 in experiment [15]; -0.468 in experiment [16]; -0.643 in experiment [17]; -0.502 in experiment [18]. Further, the PBM binding z-score in experiment [19] is -0.643; in experiment [20] it was -0.0361.
As for AATACAGGGACACTAGGCCAGAGTAGGTACGAAT, the PBM binding z-score in experiment [1] was -0.211; in experiment [2] it was -0.375; in experiment [3], -0.0605; in experiment [4], -0.483; in experiment [5], -0.0261; in experiment [6] it was -0.00279. Also, the PBM binding z-score in experiment [7] amounted to 0.846; in experiment [8], 0.394; in [9], 0.113; in experiment [10], 0.294; in experiment [11], 0.603; in experiment [12] it was 1.52. Moreover, the PBM binding z-score was 0.579 in experiment [13]; 0.0521 in experiment [14]; -0.62 in experiment [15]; -0.635 in experiment [16]; 0.0323 in experiment [17]; -0.555 in [18]. Moreover, the results for the PBM binding z-score in experiment [19] and in experiment [20] were -0.036 and 0.688, respectively.
Consider TGAATGAGGTTACAGATCAGGGAACGTGGCGTCG, for which the PBM binding z-score in experiment [1] was 1.82; in experiment [2] it was 1.45; in [3], -0.368; in [4], 0.694; in experiment [5], 0.104; in [6], 2.94. For the same sequence, the PBM binding z-score in experiment [7] was found to be 2.65; in experiment [8], 3.06; in [9], 1.45; in [10], 2.65; in [11], 2.62; in experiment [12], 3.25. The PBM binding z-score is 0.697 in experiment [13]; 0.0776 in experiment [14]; 0.777 in experiment [15]; 0.892 in experiment [16]; -0.64 in experiment [17]; 1.67 in experiment [18]. The PBM binding z-score in [19] came to 0.0673; in experiment [20], 1.9.
